Results on 28 molecules are retold here after PubChem BioAssay AID1986 (Sanford-Burnham Center for Chemical Genomics, 2009).

The inhibition is the drop in the measured response relative to a control, in per cent.

The campaign covered roughly 290,000 compounds. About 890 (0.31%) were called active. Cut-off read from the data, not from the text of the source: active = inhibition mostly above about 52% (no sharp cut-off); inactive = mostly below about 76%. The sample as a whole holds a higher share of actives than the screen did.

The assay can be described thus: inhibitors of HIV fusion peptide binding, primary screen, biochemical, uHTS, fluorescence dequenching (AID 1986). The settings on record: cell-free peptide binding, 30 min, stronger effect = higher value.
[1] abbreviates: measured here: repeat confirmation average inhibition, at 18.6 µM.

Consider `COc1ccc(N=C2NC(=O)/C(=C/c3ccco3)S2)cc1`, for which the inhibition (at 20 µM) was 9.7% (inactive). Regarding `N#C/C(=C/c1ccc(N2CCCCC2)o1)C(=O)NCCc1c[nH]c2ccccc12`, for the setting “at 20 µM”, the inhibition is 11.8% (inactive).

On to `N#C/C(=C\c1ccc(N2CCOCC2)o1)C(=O)Nc1ccc(O)cc1`, for which the inhibition (at 20 µM) is 148% (inactive). As for `Cc1cc(S(=O)(=O)N2CCN(c3ccccn3)CC2)c(C)cc1Cl`, the inhibition (at 20 µM) was -0.6% (inactive). On to `Cc1ccccc1SCC(=O)Nc1cccc(C#N)c1`, for which the inhibition (at 20 µM) is 8.4% (inactive).

For `Cc1ccc(/C=[N+](/C)[O-])cc1`, where the note is “at 20 µM”, the inhibition is -1.3% (inactive).

Regarding `O=C(NCC1CCCO1)Nc1cc(Cl)cc(Cl)c1` (stereo not given), the inhibition (at 20 µM) was 0.7% (inactive). In the case of `COC(=O)c1ccc(=O)c2nc3/c(=C/O)c(O)cc(=O)c3[nH]c12`, the inhibition (at 20 µM) is 56.3% (active).

With `COc1ccc(/C=C(\C#N)c2nc3ccccc3[nH]2)cc1O`, where the note is “at 20 µM”, the inhibition was -0.7% (inactive). For `Cc1cc(/C=C2\NC(=S)N(C)C2=O)ccc1N1CCCC1`, the inhibition (at 20 µM) was 143% (inactive). As for `O=c1oc2c(O)c(O)cc3c(=O)oc4c(O)c(O)cc1c4c23`, the inhibition (at 20 µM) is 54.2% (active). In the case of `CC(=O)Nc1ccc(S(=O)(=O)N2CCN(S(=O)(=O)N3CCCCC3)CC2)cc1`, the inhibition (at 20 µM) is 0.1% (inactive).

Take `CCCCc1ccc(-c2csc(/C(C#N)=C/c3ccco3)n2)cc1`: under “at 20 µM”, the inhibition was 49.9% (inactive). On the same count and under the same terms, the value for `C(=N\Nc1nc(N2CCCC2)nc(N2CCCC2)n1)/c1ccncc1` was -0.1% (inactive); that for `Cn1nc(-c2ccccc2)c(/C=N/O)c1Cl` was -1.8% (inactive); that for `Cc1cc(-c2csc(NC(=O)c3ccc(=O)[nH]c3)n2)c(C)n1Cc1ccco1` was 61% (active). Take `COc1ccc(/C=N/N=C2/NC(=O)C(CC(=O)O)S2)cc1OCc1ccc(Cl)cc1` (stereo not given): the inhibition (at 20 µM) is 44% (inactive). As for `CN(C)c1cncc(C(=O)O)c1`, under “at 20 µM”, the inhibition was -0.6% (inactive). In the case of `Cc1ccc(/C=C(\CCC(=O)O)c2nc3ccccc3s2)cc1[N+](=O)[O-]`, the inhibition (at 20 µM) is 27.3% (inactive).

On to `CCN(CC)c1ccc(/C=C2/C(=O)ON=C2C)cc1`, for which the inhibition (at 20 µM) was 100% (active).

As to `CC(C)(C)C(=O)N=C1SC2CS(=O)(=O)CC2N1c1ccc2c(c1)OCO2` (stereo not given), the inhibition (at 20 µM) is -0.3% (inactive). Take `N[C@@H](Cc1cc(I)c(Oc2ccc(O)c(I)c2)c(I)c1)C(=O)O`: for the setting “at 20 µM”, the inhibition is 30.3% (inactive). On to `O=C(O)c1ccc(-n2c(O)c(C=C3N=c4ccccc4=N3)sc2=S)cc1`, for which, under “at 20 µM”, the inhibition is 33.3% (inactive). As for `Cc1c(Br)c(O)c(Br)c(O)c1/C=N/n1c(-c2ccccc2)n[nH]c1=S`, the inhibition was 62.9% (inactive) (at 20 µM) and 47.6% under setting [1].

In the case of `COC(=O)c1sc(N2C(=O)C(O)=C(C(=O)c3ccc(C)o3)C2c2ccc(OC)c(OC)c2)nc1C` (stereo not given), under “at 20 µM”, the inhibition is 15.3% (inactive). With `CC1CCN(Cc2c(O)ccc3c2O/C(=C\c2ccco2)C3=O)CC1`, the inhibition runs as follows: (at 20 µM) 56.7% (active); under setting [1], 90.4%. `O=C(CN1CCN(c2ccc(F)cc2)CC1)Nc1ccc(S(=O)(=O)N2CCOCC2)cc1`: where the note is “at 20 µM”, the inhibition is 0.3% (inactive).

Consider `Cn1c(=O)c2[nH]c(Nc3ccccc3)nc2n(C)c1=O`, for which, for the setting “at 20 µM”, the inhibition was -0.7% (inactive).
